Results taken from PubChem BioAssay (NCATS).
Inconclusive results are not listed. Active and inactive are the calls of the source. Calls follow the shape of the dose curve; as a rule, active = well fitted curve in the direction sought with a large enough effect in the signal ratio, with a control signal flat (not every such curve was filed as active); inconclusive = small, poorly fitted or top-dose-only effect, or effect the other way, or a change in a side signal; inactive = no such curve, though single readings can be large or run the other way; the % refers to the signal ratio.

Each molecule was assayed against Peroxisome proliferator-activated receptor gamma (Homo sapiens) (UniProt P37231) (assay: qHTS assay for small molecule agonists of peroxisome proliferator-activated receptor gamma signaling (AID 588536)). Settings: HEK293 PPARg-UAS-bla, beta-lactamase ratio, 16 h, percent of rosiglitazone response, DMSO as zero; series mostly up to 76.7 µM.
Peroxisome proliferator-activated receptor gamma (Homo sapiens), sequence (P37231 whole entry, looked up): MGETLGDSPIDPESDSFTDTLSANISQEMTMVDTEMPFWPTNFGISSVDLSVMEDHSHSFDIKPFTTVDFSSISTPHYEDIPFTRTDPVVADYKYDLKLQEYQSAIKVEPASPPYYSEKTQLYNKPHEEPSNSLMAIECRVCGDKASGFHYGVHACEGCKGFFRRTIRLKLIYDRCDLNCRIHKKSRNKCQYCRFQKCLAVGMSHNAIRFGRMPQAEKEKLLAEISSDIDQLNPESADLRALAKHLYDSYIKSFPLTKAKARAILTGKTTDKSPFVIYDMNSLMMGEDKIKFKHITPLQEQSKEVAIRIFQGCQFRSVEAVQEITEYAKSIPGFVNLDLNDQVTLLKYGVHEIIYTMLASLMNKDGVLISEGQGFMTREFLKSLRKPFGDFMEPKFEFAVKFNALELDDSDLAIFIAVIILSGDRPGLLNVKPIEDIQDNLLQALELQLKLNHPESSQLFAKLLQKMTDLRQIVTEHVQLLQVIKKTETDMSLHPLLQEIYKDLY
Summary of the method: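 Ratiometric blue/green fluorescence (405 nm excitation; 460 and 530 nm emission) from CCF4-loaded HEK293 reporter cells serves as signal. Exposure to test compounds lasts 16 h at 37 C in medium containing 1% charcoal/dextran-treated serum.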

Compound	outcome
CCCCCCCC[Si](Cl)(Cl)Cl	inactive
CCCCCCCOC(=O)c1ccccc1C(=O)OCCCCCCC	inactive
C=Cc1ccc(P(c2ccccc2)c2ccccc2)cc1	inactive
CC(=O)N(CCN(C(C)=O)C(C)=O)C(C)=O	inactive
CCCC/C=C\CCCCCCCCO	inactive
Nc1cc(Cl)nc(C(=O)O)c1Cl	inactive
C[Si](Cl)(Cl)[Si](C)(Cl)Cl	inactive
CCCCCCCCCc1ccccc1	inactive
CS/C(=N\O)C(=O)N(C)C	inactive
C[Si](Cl)(Cl)c1ccccc1	inactive
COC(=O)c1c(Cl)nn(C)c1S(=O)(=O)NC(=O)Nc1nc(OC)cc(OC)n1	inactive
CC1(C)CC(NCCCCCCNC2CC(C)(C)NC(C)(C)C2)CC(C)(C)N1	inactive
Cc1ccc(C(=O)c2ccccc2)cc1	inactive
